Compound activity: PubChem BioAssay, several laboratories
CFTR F508del cor: correctors of CFTR F508del function in bronchial epithelial cells; CFBE cells, YFP halide quenching; stimulated with forskolin plus potentiator P3; % fluorescence drop versus neutral controls; activity (quench increase), % at 7.58 µM; 350,000 compounds, 0.36% hits;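 active = mean added fluorescence quench of at least 8% versus neutral control, with both replicates also reaching 8%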;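 note: cells transiently co-express mutant CFTR-F508del with the halide-sensitive YFP; corrector assay measuring rescue of mutant channel to the surface after 24 h compound exposure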
NRP1-CendR mod: NRP-1/CendR interaction modulation; O14786; FAM-RPARPAR peptide binding to NRP-1, fluorescence polarization; inhibition, % at 25 µM; 360,000 compounds, 0.85% hits;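 active = inhibition or corrected inhibition above about 18%, plus a signal ratio from 0.5 to 1.5, limit read from the data, passing the limit was not always enough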
Target sequence (O14786 whole entry, looked up): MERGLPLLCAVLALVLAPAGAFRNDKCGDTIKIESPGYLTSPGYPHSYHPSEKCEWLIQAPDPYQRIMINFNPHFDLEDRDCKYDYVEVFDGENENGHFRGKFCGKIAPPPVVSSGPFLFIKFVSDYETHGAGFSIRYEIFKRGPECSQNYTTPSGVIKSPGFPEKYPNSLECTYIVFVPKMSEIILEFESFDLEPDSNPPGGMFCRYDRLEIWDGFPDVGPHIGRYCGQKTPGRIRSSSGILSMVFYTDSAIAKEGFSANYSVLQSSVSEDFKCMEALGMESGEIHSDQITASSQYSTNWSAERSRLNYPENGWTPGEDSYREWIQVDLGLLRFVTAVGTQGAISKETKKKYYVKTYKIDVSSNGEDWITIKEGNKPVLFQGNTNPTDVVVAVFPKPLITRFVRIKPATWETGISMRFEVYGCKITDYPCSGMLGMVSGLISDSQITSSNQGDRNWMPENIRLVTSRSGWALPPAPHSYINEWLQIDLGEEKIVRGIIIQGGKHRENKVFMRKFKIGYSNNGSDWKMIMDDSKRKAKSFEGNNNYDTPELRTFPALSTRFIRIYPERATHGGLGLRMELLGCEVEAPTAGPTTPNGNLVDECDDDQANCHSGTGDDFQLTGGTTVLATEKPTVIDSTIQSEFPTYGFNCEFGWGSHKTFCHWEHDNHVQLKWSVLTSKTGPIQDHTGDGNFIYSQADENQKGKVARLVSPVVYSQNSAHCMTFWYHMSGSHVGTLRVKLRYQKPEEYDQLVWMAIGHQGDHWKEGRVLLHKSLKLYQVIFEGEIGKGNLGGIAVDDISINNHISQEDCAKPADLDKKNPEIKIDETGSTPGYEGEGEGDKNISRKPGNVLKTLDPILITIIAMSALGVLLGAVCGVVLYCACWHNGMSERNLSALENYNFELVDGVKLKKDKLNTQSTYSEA
ATG4B inh: blocks human ATG4B protease cleavage of LC3 substrate | Q9Y4P1 | ATG4B cleavage of LC3-PLA2, NBD-HPC fluorescence, 1 h | inhibition, % at 8.33 µM | 340,000 compounds, 0.51% hits | AID 504462; in the data active = inhibition above about 40%
SKN-1 inh: inhibitors of C. elegans SKN-1; C. elegans VP596 Pgst-4::GFP/RFP ratio, acrylamide-induced, 24 h; inhibition, % at 21.8 µM; 360,000 compounds, 0.49% hits;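 active = interference check ratio from 0.5 to 1.5 plus GFP to RFP signal ratio inhibition reaching or exceeding a fixed threshold, cut at about 30% in these data, passing the limit was not always enough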
MPTP inh: blocks calcium-induced mitochondrial swelling | 360,000 compounds, 1.4% hits | isolated mouse mitochondria, Ca2+ swelling absorbance, 30 min | AID 602449 | inhibition, % at 10 µM;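 active = inhibition of 50% or more, scaled per plate between neutral and stimulator controls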;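 note: 0% = DMSO wells given calcium and 100% = 1 mM EGTA wells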
ATG4B confirm: ATG4B (human) inhibition, single-dose confirmed; shares compounds with ATG4B inh; ATG4B protease fluorescent substrate cleavage assay; inhibition, % at 8.33 µM; 320 compounds, 92% hits; AID 504757; in the data active = inhibition above about 39%
PLA2 counter: counter-screen for ATG4B inhibitors: human phospholipase A2 | 1,600 compounds, 66% hits | purified PLA2, NBD-C6-HPC fluorescence, 45 min | shares compounds with ATG4B inh | inhibition, % at 8.33 µM; in the data active = inhibition above about 50%
* = called active by the depositor; nt = no result shown. A selection: hits, their analogues and other compounds. The true share with any hit is near 2.7%.

SMILES | CFTR F508del cor | NRP1-CendR mod | ATG4B inh | SKN-1 inh | MPTP inh | PLA2 counter | others
CC(=O)N1[C@@H]2c3ccc(/C=C/c4ccccc4)c(=O)n3C[C@H]1[C@H](CO)[C@H]2C(=O)NCC1CC1 | 1 | nt | nt | nt | nt | nt
Cc1cccc(C(=O)NC(=S)NNC(=O)Cc2ccccc2)c1 | -2 | 2 | -7 | -4 | 28 | nt
COc1cccc(-c2cnc3c(c2)C(=O)N([C@@H](C)CO)C[C@H](C)[C@@H](CN(C)C(=O)Nc2ccccc2F)O3)c1 | 1 | nt | nt | nt | nt | nt
CCC1=NN(C(=O)c2cccc([N+](=O)[O-])c2)C(O)(c2ccc(C)cc2)C1 (stereo not given) | -1 | 8 | 54* | 3 | 4 | 60*
COCC#Cc1ccc2c(c1)O[C@H](CN(C)C(=O)C1CC1)[C@H](C)CN([C@@H](C)CO)S2(=O)=O | -1 | nt | nt | nt | nt | nt
CCCCCCCCN1[C@@H](CC(=O)O)c2ccc(C(F)(F)F)cc2S1(=O)=O | 0 | 28* | -11 | 4 | 3 | nt
COCC(=O)N1[C@H](CO)[C@H](c2ccc(-c3ccccc3)cc2)C12CN(C(C)=O)C2 | 2 | nt | nt | nt | nt | nt
O=C(/C=C/c1ccc(Cl)cc1)N1CCN(c2c(Cl)cccc2[N+](=O)[O-])CC1 | 2 | -10 | 44* | 7 | 16 | 47
COc1ccc(S(=O)(=O)N[C@@H]2C=C[C@H](CC(=O)NCc3ccccc3F)O[C@H]2CO)cc1 | 0 | nt | nt | nt | nt | nt
O=C(CSc1nnc2c(n1)[nH]c1ccccc12)Nc1ccc(N2CCOCC2)cc1 | -2 | -2 | 7 | 0 | 12 | nt
O=C1C(NS(=O)(=O)c2cccs2)=C(N2CCN(c3cccc(Cl)c3)CC2)C(=O)c2ccccc21 | nt | 40* | 46* | 10 | 4 | 65*
C/C(N)=C(/C#N)C(=O)CSc1nc2ccccc2c(=O)n1-c1ccc(C)c(Cl)c1 | nt | -1 | 47* | -5 | -3 | 49
CC(C)C[C@H](NC(=O)OC(C)(C)C)C(=O)N/N=C/C1=Cc2ccccc2OC1C (stereo not given in full) | nt | -3 | 42* | 6 | -2 | 31 | ATG4B confirm=69*
CCOC(=O)c1c(-c2cccs2)csc1NC(C)=O | nt | 8 | -10 | -2 | 2 | nt
Cc1ccc(O)c(-c2cc(-c3ccccc3C)[nH]n2)c1 | nt | 20 | 55* | 10 | 3 | 62*
COc1ccc(NC(=O)Nc2ccc3c(c2)C(=O)N([C@@H](C)CO)C[C@@H](C)[C@H](CN(C)S(C)(=O)=O)OCCCC[C@@H](C)O3)cc1 | 1 | nt | nt | nt | nt | nt
COc1ccc(/C=C/c2onc(C)c2S(=O)(=O)N2CCC(C(=O)N3CCCCCC3)CC2)cc1 | 2 | -6 | 40* | 6 | 0 | 65*
CN1CCC2(CC1)N=C(c1ccc(F)cc1)C(=S)N2C(=O)c1ccc(C(C)(C)C)cc1 | nt | -14 | 45* | 4 | 0 | 10
Cc1cc(C(=O)N/N=C/c2ccc(-c3cccc(Cl)c3Cl)o2)n[nH]1 | nt | -29 | 50* | 7 | 7 | 21
COc1ccc(/C=N/NC(=O)c2[nH]c3ccc(Br)cc3c2-c2ccccc2)c(C(=O)O)c1OC | 2 | -46 | 21 | -7 | 1 | nt
CO[C@@H]1CN(C)C(=O)c2cc(NS(=O)(=O)c3ccccc3C)ccc2OC[C@@H](C)NC[C@@H]1C | -2 | nt | nt | nt | nt | nt
Cc1ncc(CC(=O)n2cc(C(=O)c3cc(F)ccc3O)cn2)s1 | nt | -30 | 41* | 16 | 0 | 50*
COC(=O)C[C@H]1CC[C@@H]2[C@H](COc3ccc(NS(=O)(=O)c4ccc(C)cc4)cc3C(=O)N2C)O1 | 0 | nt | nt | nt | nt | nt
CCn1c(COc2ccc(Cl)cc2)nnc1SC1CCc2ccccc2C1=O (stereo not given) | nt | 0 | 88* | -5 | 11 | 84*
C[C@@H]1CN([C@@H](C)CO)C(=O)c2cccc(NC(=O)c3ccc(-c4nccs4)cc3)c2O[C@@H]1CN(C)Cc1ccc(C(F)(F)F)cc1 | 3 | nt | nt | nt | nt | nt
SMILES | CFTR F508del cor | NRP1-CendR mod | ATG4B inh | SKN-1 inh | MPTP inh | PLA2 counter | others
Cc1nc(C)c(-c2csc(Nc3ccc(N)cc3)n2)s1 | -3 | 10 | -9 | 10 | 0 | nt
O=C(c1ccc(Cn2c(=S)[nH]c3ccccc3c2=O)cc1)N1CCN(c2ccccn2)CC1 | 0 | -14 | 47* | 5 | -1 | 66*
O=C(CN1C(=O)c2ccccc2S1(=O)=O)NCCSCc1ccccc1Cl | 0 | 9 | -3 | 0 | -1 | nt
N=C1SC(c2ccccc2)C(=O)N1c1ncc(Cc2ccccc2Cl)s1 (stereo not given) | -2 | -3 | 79* | 6 | 16 | 80*
O=C(CSc1ncnc2sc3c(c12)CCCC3)c1ccco1 | nt | -15 | 41* | 3 | 2 | 51*
CCOC(=O)C(=NC(C)CC)NNc1cccc(C(F)(F)F)c1 (stereo not given) | nt | 0 | 40* | 4 | 12 | 4
Cc1ccc2c(c1)c1c(n2C)C(C(N)=O)CCC1 (stereo not given) | nt | -2 | 62* | 12 | 10 | 69*
Cc1nn(CCC(N)=O)c2nc(-c3cccs3)cc(C(F)(F)F)c12 | 1 | -28 | 86* | -4 | 0 | 84*
COc1ccc(OC)c(NC(=O)CSCC(=O)O)c1 | nt | -2 | -13 | -4 | 1 | nt
CN(C)S(=O)(=O)c1cccc(NC(=S)NC23CC4CC(CC(C4)C2)C3)c1 | 3 | 0 | -17 | -13 | 26 | nt
O=C(C[C@H]1CC[C@@H](NC(=O)Cc2cccnc2)[C@H](CO)O1)Nc1ccccc1 | -1 | nt | nt | nt | nt | nt
CC1(C)Cc2c(cnn2-c2ccccc2)C(=O)/C1=N\NC(=O)c1ccccc1N | nt | -10 | -7 | 3 | 2 | nt
Cc1cc2cc(CNC(=O)NC3CCCCC3)ccc2n1C | -3 | 2 | -2 | 14 | 3 | nt
Fc1ccc(CNC(=S)NCc2ccc(F)cc2)cc1 | 1 | 1 | 42* | -14 | 29 | 45 | ATG4B confirm=69*
CC(C)(C)C(=O)/C=C1\NC(=O)CS1 | -2 | -14 | -6 | 5 | 1 | nt
Clc1cccc(Cl)c1CNc1ccc(N2CCCC2)cc1 | 0 | nt | 43* | nt | nt | 42 | ATG4B confirm=64*
CC(=O)NC[C@@H]1[C@H](c2ccc(-c3ccccc3)cc2)[C@@H](CO)N1C(=O)C1CC1 | 2 | nt | nt | nt | nt | nt
O=C1c2ccccc2C(=O)N1CCCc1c[nH]c2ccc(Cl)cc12 | nt | -14 | 53* | 11 | 4 | 50
